{"source": "PubChem BioAssay AID1259415", "about": "(National Center for Advancing Translational Sciences (NCATS), 2018)", "note": "The campaign covered roughly 410,000 compounds. About 18,000 (4.4%) were called active. Inconclusive results (about 7%) are left out. No stated cut-off is given here; in the data, active means activity change below about -60%; inconclusive means no clear call, values can overlap the other calls; inactive means above about -39%. The sample as a whole holds a higher share of actives than the screen did. On the % scale 0 is the no-effect control and ±100 the full control effect.", "data": [{"assay": "qHTS Assay for inhibitors of the human cytomegalovirus (HCMV)", "conditions": "HFF cells, HCMV-luciferase reporter, 72 h; at 57.5 µM; hits give low values", "outline": "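After 16 h attachment at 37C, HFF cells received test compound and HCMV-luciferase (1 PFU/cell); reporter luminescence read 72 h later, data normalized against buffer-only and known inhibitor Salinomycin.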", "values": [{"molecule": "CCOC(=O)C1=NN(c2ccc(Cl)cc2)/C(=C/C2=NCCc3cc(OC)c(OC)cc32)S1", "activity change, negative = inhibition": "27.1% (inactive)"}, {"molecule": "Cc1cc(C(=O)CSc2nc(N)cc(=O)[nH]2)c(C)n1-c1cccc(F)c1", "activity change, negative = inhibition": "-80.8% (active)"}, {"molecule": "CCCCNC(=O)c1onc(CSc2cccc(OC)c2)c1C(=O)O", "activity change, negative = inhibition": "31.1% (inactive)"}, {"molecule": "CC(=O)OC1=C(C(C)=O)N(Cc2ccccc2)S(=O)(=O)c2ccccc21", "activity change, negative = inhibition": "3.57% (inactive)"}, {"molecule": "Cc1ccc(NC(=O)c2ccc(Cl)nc2)cc1S(=O)(=O)N1CCOCC1", "activity change, negative = inhibition": "-8.05% (inactive)"}, {"molecule": "Cc1cc(C(=O)CCl)c(C)n1CC1COc2ccccc2O1", "note": "(stereo not given)", "activity change, negative = inhibition": "-96.1% (active)"}, {"molecule": "Cc1ccc(CNC(=O)CSC2=Nc3ccccc3C3=NC(C)C(=O)N23)cc1", "note": "(stereo not given)", "activity change, negative = inhibition": "-13.2% (inactive)"}, {"molecule": "O=C(CN(c1ccc2c(c1)OCCO2)S(=O)(=O)c1ccccc1)Nc1ccc2c(c1)OCO2", "activity change, negative = inhibition": "-86.6% (active)"}, {"molecule": "CCCNC(=O)c1onc(CSc2ccc(F)cc2)c1C(=O)NC(C)C", "activity change, negative = inhibition": "-14.5% (inactive)"}, {"molecule": "O=C(O)C1CSC(c2cccnc2)N1", "note": "(stereo not given)", "activity change, negative = inhibition": "-2.83% (inactive)"}, {"molecule": "COc1ccc(-c2cn3nc(N4CCC(C(=O)Nc5cccc(C)c5C)CC4)sc3n2)cc1", "activity change, negative = inhibition": "0% (inactive)"}, {"molecule": "Cc1cccc(NC(=O)N2CCCCCC2)c1C", "activity change, negative = inhibition": "57.9% (inactive)"}, {"molecule": "O=C(NCCC1CCCCN1S(=O)(=O)c1ccc(F)cc1)C(=O)NC1CC1", "note": "(stereo not given)", "activity change, negative = inhibition": "-34% (inactive)"}, {"molecule": "CCN(CC)S(=O)(=O)c1nnc(NC(=O)COc2ccccc2Cl)s1", "activity change, negative = inhibition": "-5.69% (inactive)"}, {"molecule": "CC(=O)c1ccc(N2CCN(C(=O)c3ccc4nc[nH]c4c3)CC2)cc1", "activity change, negative = inhibition": "-12% (inactive)"}, {"molecule": "Cc1ccc(NC(=O)CSc2nc3c([nH]c4ccccc43)c(=O)n2-c2ccccc2)c(C)c1", "activity change, negative = inhibition": "-65.4% (active)"}, {"molecule": "COc1ccc(C(C)(C)C)cc1NC(=O)CN(C)C1=NS(=O)(=O)c2ccccc21", "activity change, negative = inhibition": "6.84% (inactive)"}, {"molecule": "COc1ccc(C(=O)Nc2ccccc2C(=O)N/N=C/c2ccc(O)c(OC)c2)cc1", "activity change, negative = inhibition": "-71.4% (active)"}, {"molecule": "Cc1ccccc1CNC(=O)CSc1nnc(C)c2c(C)n(-c3ccccc3)nc12", "activity change, negative = inhibition": "-3% (inactive)"}, {"molecule": "O=C(COc1ccc(Cl)cc1)Nc1ccccc1OCc1cc(=O)n2ccccc2n1", "activity change, negative = inhibition": "47.7% (inactive)"}, {"molecule": "CCOC(=O)c1ccc(COC(=O)c2cc(=O)[nH]c3ccccc23)o1", "activity change, negative = inhibition": "-5.78% (inactive)"}, {"molecule": "COc1ccc(NC(=O)CCCN2C(=O)C(c3ccccc3)Oc3cccnc32)cc1", "note": "(stereo not given)", "activity change, negative = inhibition": "37.1% (inactive)"}, {"molecule": "O=C(Nc1cccc(Cl)c1)C1CCCN(c2cnccn2)C1", "note": "(stereo not given)", "activity change, negative = inhibition": "-9.65% (inactive)"}, {"molecule": "COc1ccc(OC)c(CNC(=O)Cn2nc(C)c3c(C)n(-c4ccccc4)nc3c2=O)c1", "activity change, negative = inhibition": "-18.6% (inactive)"}, {"molecule": "CCOC(=O)CSc1nnc(CNC(=O)Cc2ccccc2)n1-c1ccccc1OC", "activity change, negative = inhibition": "-26.6% (inactive)"}, {"molecule": "CCCCn1c(CNC(=O)C23CC4CC(CC(C4)C2)C3)nnc1SCC(=O)Nc1ccc(C)cc1", "activity change, negative = inhibition": "13.3% (inactive)"}, {"molecule": "N#C/C(=C\\c1cccc(F)c1)c1nc(-c2cc3c(ccc4ccccc43)oc2=O)cs1", "activity change, negative = inhibition": "1.4% (inactive)"}, {"molecule": "COc1cc(/C=C/C(=O)N2CCc3ccccc3C2)cc(OC)c1OC", "activity change, negative = inhibition": "84.9% (inactive)"}, {"molecule": "CCCSc1ncc(Cl)c(C(=O)Nc2sc3c(c2C(=O)NCCOC)CCCC3)n1", "activity change, negative = inhibition": "-24% (inactive)"}, {"molecule": "COc1ccc(CNS(=O)(=O)c2cc(Br)ccc2Br)cc1", "activity change, negative = inhibition": "-5.85% (inactive)"}, {"molecule": "Fc1ccc(Nc2nnns2)cc1", "activity change, negative = inhibition": "21.3% (inactive)"}, {"molecule": "Cc1ccc(C)c(CNC(=O)c2cc3ccccn3n2)c1", "activity change, negative = inhibition": "7.66% (inactive)"}, {"molecule": "CCN1/C(=C/C(=S)Nc2ccccc2)Sc2ccccc21", "activity change, negative = inhibition": "-90.8% (active)"}, {"molecule": "Cc1ccccc1NC(=O)Cn1cc(C(=O)c2cccs2)c2ccccc21", "activity change, negative = inhibition": "-22.9% (inactive)"}, {"molecule": "CCc1c(C)nc2c(-c3ccccc3)c(C)nn2c1Nc1ccc(NC(C)=O)cc1", "activity change, negative = inhibition": "-66.5% (active)"}, {"molecule": "COc1ccc(NC(=O)C2Cc3c(-c4ccc(Cl)cc4)ccnc3O2)cc1", "note": "(stereo not given)", "activity change, negative = inhibition": "-3.46% (inactive)"}, {"molecule": "CCOC(=O)c1cc(-c2ccccc2)n(-c2cccc(C(=O)Nc3cc(OC)cc(OC)c3)c2)c1C", "activity change, negative = inhibition": "0% (inactive)"}, {"molecule": "CCNC(=O)C1(C)CCCN1C(=O)c1ccc(N(C)C)cc1", "note": "(stereo not given)", "activity change, negative = inhibition": "-8.81% (inactive)"}, {"molecule": "CCC(=O)N1CCc2cc(Br)c(S(=O)(=O)NCCN3CCCCC3CC)cc21", "note": "(stereo not given)", "activity change, negative = inhibition": "-8.58% (inactive)"}, {"molecule": "COc1ccccc1N1CCN(C(=O)c2cc(=O)c3cc(C)cc(C)c3o2)CC1", "activity change, negative = inhibition": "-72.5% (active)"}, {"molecule": "O=c1cc(CSc2ncn[nH]2)[nH]c2ccc(F)cc12", "activity change, negative = inhibition": "10.7% (inactive)"}, {"molecule": "COC(=O)c1sccc1S(=O)(=O)N(CC(=O)Nc1ccc(C)c(F)c1)c1ccc(C)c(C)c1", "activity change, negative = inhibition": "-9.21% (inactive)"}, {"molecule": "CN=c1scc(-c2cc(OC)ccc2OC)n1/N=C/c1c(C)[nH]c2ccccc12", "activity change, negative = inhibition": "-85.5% (active)"}, {"molecule": "COc1ccc(NC(=O)C[C@H]2C(=O)N(CCc3ccccc3)C[C@@H]2C)cc1", "activity change, negative = inhibition": "5.53% (inactive)"}, {"molecule": "Cc1ccc(NC(=O)N2CCC(c3nc4c(nnn4Cc4c(F)cccc4Cl)c(=O)[nH]3)CC2)cc1", "activity change, negative = inhibition": "-65.5% (active)"}, {"molecule": "COc1ccc(N2CCN(C(=O)c3c(C)oc4nc(C)nc(N5CCCC5)c34)CC2)cc1", "activity change, negative = inhibition": "18.7% (inactive)"}, {"molecule": "O=C(Nc1ccc(Br)cn1)C1CCN(S(=O)(=O)c2cccs2)CC1", "activity change, negative = inhibition": "-89.3% (active)"}, {"molecule": "CC(CCCc1ccccc1)NC(=O)c1nn(-c2ccc(Cl)cc2)nc1CO", "note": "(stereo not given)", "activity change, negative = inhibition": "-5.56% (inactive)"}, {"molecule": "O=C(CSc1ccccn1)N1CCN(S(=O)(=O)c2ccc(Cl)cc2)CC1", "activity change, negative = inhibition": "-33.6% (inactive)"}, {"molecule": "Cc1ccccc1NC(=O)CN1C(=O)C(C)(C)c2ccccc21", "activity change, negative = inhibition": "-4.1% (inactive)"}, {"molecule": "Cc1ccc(-c2cnc(NCc3ccc(C(C)C)cc3)n2C)cc1", "activity change, negative = inhibition": "-37.1% (inactive)"}, {"molecule": "CCOc1ncccc1C(=O)Nc1ccc(S(=O)(=O)Nc2nc(C)cc(C)n2)cc1", "activity change, negative = inhibition": "4.63% (inactive)"}, {"molecule": "CCCOC(=O)c1c(NC(=O)c2cc3nc(-c4ccc(OC)cc4)cc(C(F)(F)F)n3n2)sc2c1CCCC2", "activity change, negative = inhibition": "-2.77% (inactive)"}, {"molecule": "Cn1c(Cc2cccc3ccccc23)nnc1SCC(=O)N1CCN(c2cccc(Cl)c2)CC1", "activity change, negative = inhibition": "-71.4% (active)"}, {"molecule": "Clc1ccc(-c2cc(COc3ccccc3)no2)cc1Cl", "activity change, negative = inhibition": "0.868% (inactive)"}, {"molecule": "Cc1cc(C)cc(OCC(=O)Nc2nc(-c3ccc(F)cc3)ns2)c1", "activity change, negative = inhibition": "150% (inactive)"}, {"molecule": "Cc1cccc(C)c1-n1nnnc1C1C(=O)NC(=S)N1c1ccccc1", "note": "(stereo not given)", "activity change, negative = inhibition": "26.7% (inactive)"}, {"molecule": "CCn1nc(C(=O)Nc2ccc(N3CCOCC3)cc2)c2ccccc2c1=O", "activity change, negative = inhibition": "-3.67% (inactive)"}, {"molecule": "Clc1ccc(CSc2nncn3c2cc2occc23)cc1", "activity change, negative = inhibition": "-20.2% (inactive)"}, {"molecule": "CNc1nc(SC)nc(N(C#N)CC(=O)OC)n1", "activity change, negative = inhibition": "81.6% (inactive)"}]}]}
